{"source": "PubChem BioAssay (Tox21)", "note": "Results filed as inconclusive are left out. Values without a mark were called inactive. The call rests on the fitted dose curve. On the % scale 0 is the no-effect control and ±100 the full control effect.", "data": [{"experiment": "qHTS assay to identify small molecule agonists of H2AX - cell viability counter screen (AID 1224847);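 further: wild-type CHO-K1 cells; top concentration of the series differs between compounds; nearly all actives have a fitted effect of over 30% in size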", "conditions": "CHO-K1 viability, CellTiter-Glo luminescence, 3 h; series mostly up to 154 µM; activity change, negative = cytotoxicity: at the top concentration", "summary_of_the_method": "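After overnight plating of 1000 CHO-K1 cells per well, a 15-concentration compound series was applied for 3 hr at 37C. Luminescence from CellTiter-Glo, read following 30 min at room temperature, reflected cell viability.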", "values": [{"molecule": "Nc1cc(S(=O)(=O)O)ccc1S(=O)(=O)O", "activity change, negative = cytotoxicity": "0.0458%"}, {"molecule": "Nc1cc(Cl)cc(S(=O)(=O)O)c1O", "activity change, negative = cytotoxicity": "4.35%"}, {"molecule": "CC(=O)N(CC(O)CO)c1c(I)c(C(=O)NCC(O)CO)c(I)c(C(=O)NCC(O)CO)c1I", "note": "(stereo not given)", "activity change, negative = cytotoxicity": "0.165% [at 70.9 µM]"}, {"molecule": "CCOC(=O)C(C)(C)C", "activity change, negative = cytotoxicity": "0.446%"}, {"molecule": "O=C(O)c1ccccc1C(=O)Nc1ccc(S(=O)(=O)Nc2nccs2)cc1", "activity change, negative = cytotoxicity": "-0.745% [at 70.9 µM]"}, {"molecule": "CCCCCCCC[Si](OCC)(OCC)OCC", "activity change, negative = cytotoxicity": "4.53%"}, {"molecule": "CC(C)=CC(C)(C)C", "activity change, negative = cytotoxicity": "0.512%"}, {"molecule": "COCCOCCOCCOC", "activity change, negative = cytotoxicity": "2.21%"}, {"molecule": "CC(=O)OCC(=O)[C@@]1(O)[C@H](OC(C)=O)C[C@H]2[C@@H]3CCC4=CC(=O)C=C[C@]4(C)[C@@]3(F)[C@@H](O)C[C@@]21C", "activity change, negative = cytotoxicity": "6.27% [at 70.9 µM]"}, {"molecule": "CCCCC(CC)COC(=O)c1ccccc1", "note": "(stereo not given)", "activity change, negative = cytotoxicity": "-0.167%"}, {"molecule": "C=C[C@@H](C)CCC=C(C)C", "activity change, negative = cytotoxicity": "3.59%"}, {"molecule": "CCCCCC1Nc2cc(C(F)(F)F)c(S(N)(=O)=O)cc2S(=O)(=O)N1", "note": "(stereo not given)", "activity change, negative = cytotoxicity": "3.15% [at 70.9 µM]"}, {"molecule": "COc1cc([N+](=O)[O-])ccc1N", "activity change, negative = cytotoxicity": "1.7%"}, {"molecule": "CC(CC(=O)O)CC(C)(C)C", "note": "(stereo not given)", "activity change, negative = cytotoxicity": "-1.02%"}, {"molecule": "CCCCC(CC)C(=O)OC(C)C", "note": "(stereo not given)", "activity change, negative = cytotoxicity": "3.18%"}]}]}
